# Assay results taken from ChEMBL document CHEMBL1961873, “Compounds: GSK PKIS; Assays: Nanosyn kinase panel” (2012).
# “And” between values parts separate entries of the source, which are not always exact repeats. Equal values may be shown once.
# Assays:
# [1] = target: CDK3/Cyclin E (Homo sapiens) (UniProt P24864+Q00526); conditions: at 1 µM;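 also: each figure is a mean percent inhibition of the CDK3/cyclin E complex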
# [2] = target: Cyclin-dependent kinase 4 (Homo sapiens) (UniProt P11802); conditions: at 0.1 µM
# [3] = target: Cyclin-dependent kinase 4 (Homo sapiens) (UniProt P11802); conditions: at 1 µM
# [4] = target: Cyclin-dependent kinase 5 (Homo sapiens) (UniProt Q00535); conditions: at 0.1 µM
# [5] = target: Cyclin-dependent kinase 5 (Homo sapiens) (UniProt Q00535); conditions: at 1 µM
# [6] = target: Cyclin-dependent kinase 6 (Homo sapiens) (UniProt Q00534); conditions: at 0.1 µM
# [7] = target: Cyclin-dependent kinase 6 (Homo sapiens) (UniProt Q00534); conditions: at 1 µM
# [8] = target: Dual specificity protein kinase CLK2 (Homo sapiens) (UniProt P49760); conditions: at 0.1 µM
# [9] = target: Dual specificity protein kinase CLK2 (Homo sapiens) (UniProt P49760); conditions: at 1 µM
# [10] = target: Dual specificity protein kinase CLK3 (Homo sapiens) (UniProt P49761); conditions: at 0.1 µM
# [11] = target: Dual specificity protein kinase CLK3 (Homo sapiens) (UniProt P49761); conditions: at 1 µM
# [12] = target: Dual specificity tyrosine-phosphorylation-regulated kinase 1A (Homo sapiens) (UniProt Q13627); conditions: at 0.1 µM
# [13] = target: Dual specificity tyrosine-phosphorylation-regulated kinase 1A (Homo sapiens) (UniProt Q13627); conditions: at 1 µM
# [14] = target: Dual specificity tyrosine-phosphorylation-regulated kinase 1B (Homo sapiens) (UniProt Q9Y463); conditions: at 0.1 µM
# [15] = target: Dual specificity tyrosine-phosphorylation-regulated kinase 1B (Homo sapiens) (UniProt Q9Y463); conditions: at 1 µM
# [16] = target: T1, Dual specificity tyrosine-phosphorylation-regulated kinase 2 (Homo sapiens) (UniProt Q92630); conditions: at 0.1 µM
# T1 sequence (whole entry): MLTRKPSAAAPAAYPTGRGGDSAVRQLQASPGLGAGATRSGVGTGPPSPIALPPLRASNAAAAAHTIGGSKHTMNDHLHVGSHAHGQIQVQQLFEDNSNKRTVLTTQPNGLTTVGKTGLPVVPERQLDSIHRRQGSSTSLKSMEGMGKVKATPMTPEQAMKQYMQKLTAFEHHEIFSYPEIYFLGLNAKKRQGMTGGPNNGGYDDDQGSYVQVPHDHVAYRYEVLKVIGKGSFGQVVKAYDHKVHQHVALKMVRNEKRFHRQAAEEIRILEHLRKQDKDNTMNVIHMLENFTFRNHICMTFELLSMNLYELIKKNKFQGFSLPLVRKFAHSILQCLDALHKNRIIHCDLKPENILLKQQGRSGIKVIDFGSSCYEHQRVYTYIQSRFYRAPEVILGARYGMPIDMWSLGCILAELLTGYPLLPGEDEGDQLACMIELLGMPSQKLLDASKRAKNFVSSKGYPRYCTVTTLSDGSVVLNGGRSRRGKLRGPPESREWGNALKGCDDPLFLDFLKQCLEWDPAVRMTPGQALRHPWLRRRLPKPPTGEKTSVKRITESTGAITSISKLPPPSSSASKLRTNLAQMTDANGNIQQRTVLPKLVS
# [17] = target: T1, Dual specificity tyrosine-phosphorylation-regulated kinase 2 (Homo sapiens); conditions: at 1 µM
# [18] = target: Glycogen synthase kinase-3 alpha (Homo sapiens) (UniProt P49840); conditions: at 0.1 µM
# [19] = target: Glycogen synthase kinase-3 alpha (Homo sapiens) (UniProt P49840); conditions: at 1 µM
# [20] = target: Glycogen synthase kinase-3 beta (Homo sapiens) (UniProt P49841); conditions: at 0.1 µM;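 also: values are mean percent inhibition of GSK3B activity, from the GSK Published Kinase Inhibitor Set (PKIS) screening dataset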
# Glycogen synthase kinase-3 beta (Homo sapiens), sequence (P49841 whole entry, looked up): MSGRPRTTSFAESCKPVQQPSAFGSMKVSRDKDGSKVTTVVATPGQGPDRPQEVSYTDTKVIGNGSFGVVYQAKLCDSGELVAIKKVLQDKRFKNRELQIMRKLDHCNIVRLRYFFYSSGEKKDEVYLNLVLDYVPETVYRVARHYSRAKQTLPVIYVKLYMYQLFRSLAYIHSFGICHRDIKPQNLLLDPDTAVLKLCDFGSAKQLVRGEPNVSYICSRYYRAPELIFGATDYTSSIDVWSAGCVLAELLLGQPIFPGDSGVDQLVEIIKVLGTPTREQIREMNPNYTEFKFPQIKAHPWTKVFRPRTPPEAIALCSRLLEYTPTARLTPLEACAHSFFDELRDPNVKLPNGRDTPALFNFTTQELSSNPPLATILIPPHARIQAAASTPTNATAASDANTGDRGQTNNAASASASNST
# Cyclin-dependent kinase 4 (Homo sapiens), sequence (P11802 whole entry): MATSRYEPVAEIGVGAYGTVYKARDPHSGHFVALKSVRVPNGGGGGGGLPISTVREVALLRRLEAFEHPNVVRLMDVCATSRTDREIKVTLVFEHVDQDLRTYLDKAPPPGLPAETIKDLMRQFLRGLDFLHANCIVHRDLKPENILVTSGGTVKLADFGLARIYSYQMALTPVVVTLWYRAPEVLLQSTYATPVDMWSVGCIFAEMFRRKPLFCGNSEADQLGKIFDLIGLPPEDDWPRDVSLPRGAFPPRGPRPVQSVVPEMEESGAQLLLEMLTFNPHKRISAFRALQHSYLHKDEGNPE
# Dual specificity protein kinase CLK3 (Homo sapiens), sequence (P49761 whole entry, looked up): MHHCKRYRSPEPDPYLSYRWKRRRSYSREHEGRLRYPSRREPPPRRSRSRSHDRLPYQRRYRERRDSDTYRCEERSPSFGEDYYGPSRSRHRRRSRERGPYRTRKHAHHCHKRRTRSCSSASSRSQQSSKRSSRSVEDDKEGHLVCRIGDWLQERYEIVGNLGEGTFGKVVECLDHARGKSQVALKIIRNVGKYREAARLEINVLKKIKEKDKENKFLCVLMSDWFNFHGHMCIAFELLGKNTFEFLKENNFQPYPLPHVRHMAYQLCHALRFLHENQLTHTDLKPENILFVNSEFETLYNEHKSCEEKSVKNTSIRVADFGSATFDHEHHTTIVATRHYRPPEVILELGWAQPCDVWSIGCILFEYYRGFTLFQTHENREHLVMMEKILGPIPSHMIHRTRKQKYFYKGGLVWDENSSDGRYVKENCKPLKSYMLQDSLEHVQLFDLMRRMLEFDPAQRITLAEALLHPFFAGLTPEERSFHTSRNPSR
# Glycogen synthase kinase-3 alpha (Homo sapiens), sequence (P49840 2-483 limits assumed): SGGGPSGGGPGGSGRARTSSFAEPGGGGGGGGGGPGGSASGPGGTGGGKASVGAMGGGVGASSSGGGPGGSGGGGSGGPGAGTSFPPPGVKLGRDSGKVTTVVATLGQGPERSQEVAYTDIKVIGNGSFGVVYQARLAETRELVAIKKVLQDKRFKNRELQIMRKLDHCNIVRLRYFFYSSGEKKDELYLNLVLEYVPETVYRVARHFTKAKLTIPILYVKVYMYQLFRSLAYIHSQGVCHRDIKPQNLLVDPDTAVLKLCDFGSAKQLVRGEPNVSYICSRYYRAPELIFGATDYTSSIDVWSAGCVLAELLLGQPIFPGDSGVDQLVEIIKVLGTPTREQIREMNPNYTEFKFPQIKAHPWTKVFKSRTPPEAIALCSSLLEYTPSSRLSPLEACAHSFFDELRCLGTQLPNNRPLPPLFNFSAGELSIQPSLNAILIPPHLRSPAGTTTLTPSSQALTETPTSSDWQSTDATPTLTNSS
# Cyclin-dependent kinase 6 (Homo sapiens), sequence (Q00534 whole entry): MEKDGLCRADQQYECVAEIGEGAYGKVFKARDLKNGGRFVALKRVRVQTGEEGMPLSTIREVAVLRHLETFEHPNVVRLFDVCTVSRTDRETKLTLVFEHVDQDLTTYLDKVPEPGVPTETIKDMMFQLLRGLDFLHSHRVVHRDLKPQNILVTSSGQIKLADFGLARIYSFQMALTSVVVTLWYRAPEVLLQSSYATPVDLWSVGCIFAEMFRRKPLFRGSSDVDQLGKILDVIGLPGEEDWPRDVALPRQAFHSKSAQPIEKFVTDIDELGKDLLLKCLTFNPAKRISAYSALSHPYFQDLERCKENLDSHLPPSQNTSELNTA
# CDK3/Cyclin E (Homo sapiens), sequence (P24864 whole entry, looked up): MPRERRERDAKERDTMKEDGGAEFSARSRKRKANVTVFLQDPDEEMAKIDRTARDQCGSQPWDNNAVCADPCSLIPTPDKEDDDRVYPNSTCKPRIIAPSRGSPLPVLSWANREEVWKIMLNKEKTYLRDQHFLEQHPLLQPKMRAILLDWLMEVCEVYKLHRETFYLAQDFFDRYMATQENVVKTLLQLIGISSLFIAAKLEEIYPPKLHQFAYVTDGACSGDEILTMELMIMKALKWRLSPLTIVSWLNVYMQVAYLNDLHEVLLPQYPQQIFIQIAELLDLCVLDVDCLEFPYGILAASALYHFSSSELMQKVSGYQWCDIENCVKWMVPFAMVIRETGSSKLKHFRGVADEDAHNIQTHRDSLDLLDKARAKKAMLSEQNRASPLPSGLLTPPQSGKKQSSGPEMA
# CDK3/Cyclin E (Homo sapiens), sequence (Q00526 whole entry, looked up): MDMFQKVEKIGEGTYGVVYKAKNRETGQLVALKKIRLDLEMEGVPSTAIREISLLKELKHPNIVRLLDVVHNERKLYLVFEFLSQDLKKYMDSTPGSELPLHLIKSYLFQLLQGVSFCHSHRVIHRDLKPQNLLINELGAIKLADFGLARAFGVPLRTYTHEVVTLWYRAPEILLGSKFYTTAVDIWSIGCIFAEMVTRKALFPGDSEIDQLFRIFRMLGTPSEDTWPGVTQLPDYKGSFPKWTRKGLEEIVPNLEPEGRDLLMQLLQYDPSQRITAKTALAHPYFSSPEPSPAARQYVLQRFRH
# Cyclin-dependent kinase 5 (Homo sapiens), sequence (Q00535 whole entry, looked up): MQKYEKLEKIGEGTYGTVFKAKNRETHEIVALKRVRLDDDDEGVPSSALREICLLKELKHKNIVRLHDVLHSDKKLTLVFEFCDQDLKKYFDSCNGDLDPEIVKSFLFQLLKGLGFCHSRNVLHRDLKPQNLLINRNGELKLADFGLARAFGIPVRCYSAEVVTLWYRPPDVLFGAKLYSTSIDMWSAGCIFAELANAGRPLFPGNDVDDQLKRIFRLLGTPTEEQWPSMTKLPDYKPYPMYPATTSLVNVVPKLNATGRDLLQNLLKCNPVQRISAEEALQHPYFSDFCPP
# Dual specificity protein kinase CLK2 (Homo sapiens), sequence (P49760 whole entry, looked up): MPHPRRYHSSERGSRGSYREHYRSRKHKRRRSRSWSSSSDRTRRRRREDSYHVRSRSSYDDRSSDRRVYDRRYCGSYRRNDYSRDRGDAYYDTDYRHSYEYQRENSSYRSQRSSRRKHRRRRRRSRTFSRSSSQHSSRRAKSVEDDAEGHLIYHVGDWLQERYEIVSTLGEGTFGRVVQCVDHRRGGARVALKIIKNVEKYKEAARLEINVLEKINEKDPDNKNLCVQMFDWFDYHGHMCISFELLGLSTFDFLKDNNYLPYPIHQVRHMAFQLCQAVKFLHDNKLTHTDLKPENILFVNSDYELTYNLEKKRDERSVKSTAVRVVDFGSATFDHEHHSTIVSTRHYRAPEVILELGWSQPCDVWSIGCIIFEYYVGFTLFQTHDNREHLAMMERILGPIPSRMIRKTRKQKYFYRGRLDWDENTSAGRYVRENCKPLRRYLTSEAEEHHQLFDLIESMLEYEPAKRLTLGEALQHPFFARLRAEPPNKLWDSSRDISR
# Dual specificity tyrosine-phosphorylation-regulated kinase 1B (Homo sapiens), sequence (Q9Y463 whole entry, looked up): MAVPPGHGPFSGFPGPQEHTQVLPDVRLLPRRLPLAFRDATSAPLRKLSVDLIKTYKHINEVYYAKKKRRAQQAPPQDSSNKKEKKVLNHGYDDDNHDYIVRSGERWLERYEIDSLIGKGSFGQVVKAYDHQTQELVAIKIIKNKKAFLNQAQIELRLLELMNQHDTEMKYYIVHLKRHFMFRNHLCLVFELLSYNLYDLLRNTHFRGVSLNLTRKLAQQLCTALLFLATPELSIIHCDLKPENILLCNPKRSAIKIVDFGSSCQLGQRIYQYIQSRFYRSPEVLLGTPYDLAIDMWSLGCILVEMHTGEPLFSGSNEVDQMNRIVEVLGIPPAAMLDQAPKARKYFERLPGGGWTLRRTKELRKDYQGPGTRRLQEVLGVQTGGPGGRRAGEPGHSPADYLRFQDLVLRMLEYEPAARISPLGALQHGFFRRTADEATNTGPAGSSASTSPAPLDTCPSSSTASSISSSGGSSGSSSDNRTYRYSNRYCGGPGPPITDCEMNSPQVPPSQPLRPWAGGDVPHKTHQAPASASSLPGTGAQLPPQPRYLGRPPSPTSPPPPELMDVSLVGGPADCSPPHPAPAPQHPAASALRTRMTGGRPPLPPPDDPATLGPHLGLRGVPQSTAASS
SMILES,inhibition [1],inhibition [2],inhibition [3],inhibition [4],inhibition [5],inhibition [6],inhibition [7],inhibition [8],inhibition [9],inhibition [10],inhibition [11],inhibition [12],inhibition [13],inhibition [14],inhibition [15],inhibition [16],inhibition [17],inhibition [18],inhibition [19],inhibition [20]
Cc1c2ccc(N(C)c3ccnc(Nc4cccc(S(N)(=O)=O)c4)n3)cc2nn1C,2.13%,-3.55%,9.57%,-1.58%,0.35%,-1.51%,15.3%,1.61%,0.97%,-1.14%,1.11%,-1.03%,1.54%,-3.31%,-2.73%,2.38%,2.71%,-0.44%,6.37%,-0.25%
O=C1Nc2ccccc2/C1=C1\CCc2cc(O)ccc21,2.91%,3.57%,7.74%,1.5%,7.54%,3.57%,30.5%,2.81%,13.6%,1.61%,3.11%,7.28%,34%,2.1%,17.7%,5.9%,24.7%,3.11%,10.5%,1.77%
CC1=C(C(=O)Nc2ccc3[nH]ncc3c2)C(c2ccc(F)cc2)N=C(c2ccc(C(F)(F)F)nc2)N1 (stereo not given),1.96%,2.27%,2.07%,0.56%,0.43%,2.17%,1.9%,0.46%,-0.11%,1.34%,2.08%,1.92%,2.39%,1.23%,1.37%,1.37%,1.27%,1.54%,4.37%,1.95%
COc1cccc(Nc2nccc(-c3cnn4ncccc34)n2)c1,91.4%,56.5%,76.9%,59.3%,78%,49.5%,80.5%,93.9%,98.2%,23.2%,65.3%,77.4%,88.3%,81.5%,90%,5.88%,37.6%,60.7%,79.5%,59.7%
Nc1nonc1-c1nc2cnccc2n1C1CC1,4.03% and 3.32%,1.99% and -2.13%,2.95% and -0.61%,3.26% and -1.62%,16.6% and 12.1%,0.11% and -4.39%,1.22% and -0.23%,0.67% and 3.19%,17% and 19%,1.8% and -2.05%,2.54% and -2.2%,22% and 20.1%,65.5% and 61.9%,13.7% and 10.7%,55.7% and 52.9%,4.16% and 3.22%,19.6% and 19.7%,25% and 21.2%,70.2% and 63.7%,21.5% and 17.6%
COc1cc(N2CCN(C(C)C)CC2)ccc1Nc1nc(Nc2cccc3ncccc23)c2cc[nH]c2n1,-2.06%,-0.07%,1.11%,1.69%,4.66%,1.04%,8.48%,4.18%,20.7%,-0.15%,1.89%,0.19%,5.87%,1.41%,7.46%,-1.54%,-1.74%,0.06%,3.49%,0.31%
COC(=O)Nc1nc2ccc(Oc3ccc(NC(=O)Nc4cc(C(F)(F)F)ccc4F)cc3)cc2s1,-0.71%,0.7%,2.02%,0.77%,1.66%,0.38%,2.05%,0.47%,3.04%,0.06%,0.05%,0.96%,2.5%,1.09%,2.02%,-0.29%,0.21%,0.71%,4.01%,-0.46%
COc1ccccc1-c1cc(/C=C2\C(=O)Nc3ncc(Br)cc32)cc(Br)c1O,1.11%,5.08%,7.62%,4.84%,4.91%,1.08%,6.64%,1.63%,5.09%,2.35%,9.88%,2.51%,11.2%,0.86%,4.16%,3.68%,4.79%,4.73%,10%,5.17%
CS(=O)(=O)Nc1ccc(-c2cc(-c3ccccc3)cc(C(N)=O)c2N)cc1,-1.91%,0.62%,1.63%,0.11%,0.2%,-0.52%,-0.55%,0.11%,2.34%,0.2%,-0.57%,0.57%,4.13%,0.32%,1.12%,0.61%,2.18%,1.48%,3.56%,0.94%
Fc1cccc(COc2ccc(Nc3ncncc3C#Cc3ccccc3)cc2Cl)c1,-2.37%,2.27%,2.61%,1.02%,1.31%,3.3%,2.89%,1.45%,2.09%,2.41%,2.05%,2.88%,5.18%,0.4%,1.45%,3.74%,4.05%,3.26%,4.91%,2.3%
COc1cc2c(cc1Nc1nc(Nc3cccc(F)c3C(N)=O)c3cc[nH]c3n1)N(C(=O)CN1CCN(C(C)C)CC1)CC2,-0.76%,1.15%,1.2%,0.64%,0.27%,-4.06%,-0.78%,6.86%,45.4%,0.88%,1.39%,1.82%,10.2%,3.8%,9.06%,2.66%,5.93%,1.62%,2.06%,0.46%
N#Cc1cccc(Nc2ncc(-c3ccccc3)o2)c1,40.2%,3.86%,26.7%,4.45%,30.5%,21.9%,63%,1.44%,9.1%,1.7%,1.97%,1.47%,5.95%,-0.09%,3.53%,0.71%,2.45%,5.76%,25.6%,2.85%
CCOc1ccc2c(-c3ccnc(Nc4cc(OC)cc(C(F)(F)F)c4)n3)cnn2n1,3.56%,1.15%,6.68%,2.44%,9.18%,2.68%,7.59%,81.2%,96.3%,3.69%,21.8%,5.33%,21.6%,8.29%,38.8%,1.12%,5.62%,9.42%,30.3%,9.12%
